# ClpP mod: qHTS Assay for Activators of ClpP; purified B. subtilis ClpP, FRET peptide cleavage, 20 min; Potency, µM (doses to about 57.5 µM); hit rate 1.9% among 340,000; AID 651965, 2013; active means well fitted falling curve with a large enough effect; inconclusive means small, poorly fitted or top-dose-only effect; inactive means no such curve, though single readings can be large or run the other way; further: the source files actives as falling curves though it sought activators and does not explain the sign; nearly all actives have a fitted effect of over 65% in size
#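 Purified B. subtilis ClpP, 10 microg/mL final in Tris/HCl pH8 with KCl, BSA, glycerol and Tween-20, cleaved an Abz/nitrotyrosine-quenched decapeptide. Fluorescence (ex 320, em 430) was read at 0 and 20 min at room temperature. Delta was normalized to 5.8 microM ADEP and DMSO/no-enzyme controls.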
# IL-1B inflam inh: inflammasome signaling inhibition, IL-1 beta readout. hit rate 4.7% among 360,000. activity change, % at 57.5 µM. THP-1 LPS/ATP IL-1B secretion, AlphaLISA, 16 h; hits give low values; in the data active means activity change below about -50%; inconclusive means mostly about -30% to -49%
#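 THP-1 cells pretreated 1 hr with compounds (up to 57.5 uM final), then stimulated with LPS (250 ng/mL final) plus ATP (1.25 mM final); secreted IL-1B measured by AlphaLISA after 16 hr, decreased signal indicating inhibition.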
# D3 antag: antagonists of human D3 dopamine receptor. D3R cells, DiscoveRx beta-arrestin luminescence, antagonist mode; hits give low values. P35462. max response, negative = inhibition, %. hit rate 2.5% among 360,000; in the data active means max response below about -50%; inconclusive means no clear call, values can overlap the other calls
# Target sequence (P35462 whole entry, looked up): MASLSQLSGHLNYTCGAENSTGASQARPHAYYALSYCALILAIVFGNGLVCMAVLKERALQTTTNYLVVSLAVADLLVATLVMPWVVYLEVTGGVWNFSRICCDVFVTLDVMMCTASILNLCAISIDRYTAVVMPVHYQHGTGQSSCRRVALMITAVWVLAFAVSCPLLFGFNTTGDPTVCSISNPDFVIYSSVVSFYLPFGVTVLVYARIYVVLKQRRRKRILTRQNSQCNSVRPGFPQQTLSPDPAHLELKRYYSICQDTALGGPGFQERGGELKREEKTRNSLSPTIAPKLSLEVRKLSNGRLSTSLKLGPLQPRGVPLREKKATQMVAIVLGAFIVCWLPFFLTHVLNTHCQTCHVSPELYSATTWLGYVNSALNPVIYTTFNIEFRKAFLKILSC
#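 Cells plated overnight at 1500 cells/well, then exposed to library compounds with dopamine controls for 90 minutes at 37 degrees C. DiscoveRx reagent added for 30–60 minutes at room temperature; luminescence read, quantitative HTS format.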
# DT40 TDP1 CPT: DT40-hTDP1 cell growth loss with CPT; AID 686979; chicken DT40 Tdp1-/-;hTDP1 cells + 20 nM CPT, ATP luminescence, 48 h; Potency, µM (top dose mostly 46.2 µM), actives largely listed as inhibitors; hit rate 12% among 420,000; further: nearly all actives have a fitted effect of over 55% in size
#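 Cell growth measured by CellTiter-Glo luminescence after a minimum 48 h, 37 C compound exposure with 20 nM CPT in Tdp1-knockout DT40 cells stably expressing hTDP1, seeded 400/well; qHTS titration format.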
# D3 ag: D3 dopamine receptor (human) agonism; AID 652048; max activation, %; D3R DiscoveRx beta-arrestin cells, luminescence, 90 min; hit rate 0.58% among 410,000; P35462; in the data active means max activation above about 30%
#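 Agonist-mode cell screen: cells plated at 1500/well and incubated overnight at 37 °C, then exposed to library compounds for 90 min at 37 °C. Detection reagent was added for 30–60 min at room temperature, and luminescence was read.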
# DT40 TDP1 no CPT: qHTS for Inhibitors of human tyrosyl-DNA phosphodiesterase 1 (TDP1): qHTS in cells in absence of CPT. DT40 Tdp1-/- hTDP1 cells, no CPT, ATP luminescence, 48 h. Potency, µM (doses to about 46.2 µM), hits mostly inhibitors. hit rate 15% among 420,000; further: nearly all actives have a fitted effect of over 55% in size
#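 Seeded 400 DT40-hTDP1 cells/well (vehicle DMSO, no 20 nM CPT); pinned compounds; ≥48 hr at 37 °C; CellTiter-Glo luminescence as viability measure.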
# A number is an active result; n = inactive; u = inconclusive; x = not tested or not shown. Shown are actives, neighbours in structure and some others; about 21% of the full set was active somewhere. Unless noted, the call rests on the fitted dose curve; in most records, active means well fitted inhibition curve with a large enough effect; inconclusive means small, poorly fitted or top-dose-only effect; inactive means flat fitted curve, though single readings scatter.
SMILES,ClpP mod,IL-1B inflam inh,D3 antag,DT40 TDP1 CPT,D3 ag,DT40 TDP1 no CPT
CCCn1c(=O)c(C(=O)NCc2ccccc2)c(O)c2ccccc21,x,n,n,u,n,u
O=C(Nc1ncccn1)c1cc([N+](=O)[O-])cc([N+](=O)[O-])c1,n,n,n,n,n,n
CC(NC(=O)c1ccc(Cl)c(Cl)c1)c1ccc(-c2ccccc2)cc1 (stereo not given),n,n,n,u,n,u
Nc1ccc(-c2cc(NC=O)c3ncc(-c4cccc(C(F)(F)F)c4)n3c2)cn1,n,n,n,16.4µM,n,10.3µM
CSCCC1NC(=O)C(C(C)=NNC(N)=O)=C1O (stereo not given),n,n,n,u,n,16µM
Cc1cccc(-n2ccnc2SCC(=O)O)c1C,10µM,n,n,n,n,n
CCOC(=O)C1(CCOC)CCN(Cc2nc(C(C)C)cs2)CC1,x,n,n,u,n,26µM
Cc1ccc(NS(=O)(=O)c2cc3c4c(cccc4c2)C(=O)NC3=O)cc1C,x,n,u,6.51µM,n,8.2µM
O=C(Nc1nnc(CC2=CCCCC2)s1)Nc1ccccc1F,x,n,n,u,n,u
CCC(CC)C(=O)N(C)c1c(C)nc2c(OCc3ccc(F)c(F)c3)cccn12,n,n,n,u,n,21µM
Cc1ccccc1NC(=S)NCc1ccc(Cl)cc1,n,n,n,u,n,15µM
CC1CCc2c(sc(NC(=O)c3ccc(Cn4cc([N+](=O)[O-])cn4)o3)c2C#N)C1 (stereo not given),n,n,-69,n,n,n
Cc1ccc(OCc2cc(C(=O)N3CCC(C(O)C(C)C)CC3)no2)cc1C (stereo not given),n,n,n,u,n,u
Cc1ccc(NS(=O)(=O)c2ccc(-n3cccn3)cc2)cc1F,n,n,n,u,n,n
CCOC(=O)C1CCN(S(=O)(=O)c2ccc(OCC(=O)OC)cc2)CC1,n,-53,n,n,n,n
COc1ccc(C(=O)NC(C)c2ccccc2)cc1Br (stereo not given),x,n,n,n,n,n
O=C(O)Cc1sc(-c2ccc(Cl)cc2)nc1-c1ccccc1,n,n,n,u,n,u
COc1ccc(S(=O)(=O)Nc2ccc3c(c2)CCC3)cc1,x,-187.2,n,u,n,u
COC(=O)c1c(-c2cc(C)ccc2C)csc1NC(=O)C1CC=CCC1C(=O)O (stereo not given),n,n,n,n,n,n
O=C(NC1CCCC(C(F)(F)F)C1)c1ccc([N+](=O)[O-])o1 (stereo not given),n,-98,n,u,n,18µM
Cn1cc(-c2cc3n(n2)CCC(=O)N3CCCC(=O)Nc2ccc(F)cc2F)c2ccccc21,n,x,x,u,n,u
Cn1cccc1/C=N/NC(=O)Cc1ccccc1,x,n,n,n,n,n
COc1ccc(CNC(=O)c2ccc(NC(=O)N3CCSc4ncccc43)cc2)cc1OC,u,x,x,n,n,n
c1ccc(CNc2ncnc3nc(N4CCOCC4)[nH]c23)cc1,n,x,x,u,x,n
COc1cc(N/C(N)=N/c2nc(C)cc(C)n2)cc(OC)c1,n,n,n,16µM,n,21µM
O=C(c1cccnc1)N1CCN(CCCc2ccccc2)CC1,n,n,n,n,52,n
Cn1cc(CN2CCC(n3nccc3NC(=O)C3CCCC3)CC2)cn1,n,n,n,n,n,n
COc1cccc(/C=N/NC(=O)C(=O)Nc2ccccc2OC(F)(F)C(F)F)c1O,n,n,n,3.3µM,n,3.3µM
Cc1ccc(NC(=O)CCC(=O)c2cccs2)cc1,n,n,n,n,n,n
Cc1occc1C(=O)Nc1sc2c(c1C(N)=O)CCCCC2,n,n,n,u,n,u

# Screening data deposited in PubChem by National Center for Advancing Translational Sciences (NCATS).
